Test results from PubChem BioAssay AID2284353 (EPA ToxCast).
Records with an inconclusive call do not appear. Activity calls are given as the source filed them. Rule for the calls: active = hit-call score of the fitted dose curve at least 0.9, where 1 is the maximum; inconclusive = response in the unintended direction; inactive = score below 0.9.

test system: Japanese medaka Peroxisome Proliferator-activated Receptor gamma (PPARg), gene 100304459; assay: ATG_jmPPARg_EcoTox2: Attagene TRANS-FACTORIAL EcoTox-2 HepG2 Assay for Japanese medaka Peroxisome Proliferator-activated Receptor gamma (PPARg)
Method: ATG_EcoTox2 is a cell-based, multiplexed assay created by modifying the existing Attagene TRANS-FACTORIAL system to include a panel of nuclear receptors from some or all the following species: human (Homo sapiens), african clawed frog (Xenopus laevis), rainbow trout (Oncorhynchus mykiss), japanese medaka (Oryzias latipes), and zebrafish (Danio rerio). The ECOTOX2-FACTORIAL format uses HepG2, a human liver cell line, with measurements taken at 24 hours after chemical dosing in a 24-well plate. ATG_jmPPARg_EcoTox2 is one of 29 assay components calculated in the ATG_EcoTox2 assay. It is designed to make measurements of mRNA induction, a form of inducible reporter, as detected with fluorescence intensity signals by Reverse transcription polymerase chain reaction (RT-PCR) and Capillary electrophoresis technology.The assay endpoint ATG_jmPPARg_EcoTox2 was analyzed in the positive analysis fitting direction relative to DMSO as the negative control and baseline of activity. Using a type of inducible reporter, measures of mRNA for gain-of-signal activity can be used to understand the reporter gene at the transcription factor-level as they relate to the gene PPARg. Furthermore, this assay endpoint can be referred to as a primary readout, because this assay has produced multiple assay endpoints where this one serves a reporter gene function. To generalize the intended target to other relatable targets, this assay endpoint is annotated to the nuclear receptor intended target family, where the subfamily is non-steroidal.
Human liver HepG2 cells are transiently transfected with multiple reporter transcription units (MRTUs) in 6-well plates using FuGene 6 reagent (Roche; 3 ml FuGene/1 mg DNA). The MRTU constructs are regulated by a cis-regulating element (promoter). Each RTU expresses a GAL4-UAS that regulates the transcription of a nearby target reporter gene sequence. A major difference between the CIS and TRANS system is that in CIS activities of endogenous TFs are measured, whereas the TRANS assay evaluates changes in activities of exogenous, chimeric NR-Gal4 proteins. […] At the end of 24 hour incubation, total RNA was isolated using TriZol reagent (Invitrogen). The isolated RNA is then reverse-transcribed using oligo(dT) primer and Mo-MLV reverse transcriptase (Invitrogen) with DNAse I (Ambion) treatment for 30 min. The one-tenth of the produced cDNA was amplified by PCR using Taq DNA polymerase (Invitrogen) and two reporter sequence-specific primers. The PCR products were fluorescently labeled by primer extension with 6-arboxyfluorescein (6-FAM) 5'-labeled reporter sequence-specific primer (2 min at 95 C, 20 s at 68 C and 10 min at 72 C) and these products were digested with 5U of HpaI (New England Biolabs) for 2h at 37 C. The fragments were purified using Qiaquick PCR columns (Qiagen), analyzed on an ABI 3130xL genetic analyzer (Applied Biosystems) with peak positions identified by using a set of X-rhodamine (ROX)-labeled MapMarker1000 molecular weight standards (BioVentures). The raw capillary electrophoresis data was processed using Attagraph software (Attagene).

| Compound | outcome | AC50 |
| --- | --- | --- |
| Cc1c(C)c2c(c(C)c1O)CCC(C)(COc1ccc(CC3SC(=O)NC3=O)cc1)O2 (stereo not drawn) | inactive |  |
| CN(CCOc1ccc(CC2SC(=O)NC2=O)cc1)c1ccccn1 (stereo not drawn) | inactive |  |
| CC(C)OC(=O)C(C)(C)Oc1ccc(C(=O)c2ccc(Cl)cc2)cc1 | inactive |  |
| C[C@]12C=CC(=O)C=C1CC[C@@H]1[C@@H]2C(=O)C[C@@]2(C)[C@H]1CC[C@]2(O)C(=O)CO | inactive |  |
| C=C(c1ccc(C(=O)O)cc1)c1cc2c(cc1C)C(C)(C)CCC2(C)C |  | 5.55 µM (active) |
| Cc1nc(-c2ccc(C(F)(F)F)cc2)sc1C(=O)NCc1ccc(OC(C)(C)C(=O)O)cc1 |  | 20.9 µM (active) |
| CC(c1cc2ccccc2s1)N(O)C(N)=O (stereo not drawn) | inactive |  |
| Cc1ccc(C)c(OCCCC(C)(C)C(=O)O)c1 | inactive |  |
